High-throughput results from PubChem.
M1 antag: blocks human M1 muscarinic receptor. P11229. CHO-K1 hM1, Fluo-8 calcium fluorescence, ACh EC80 antagonist. inhibition, % at 3 µM. 1.3% of 360,000 active;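 active = percent inhibition above its own plate's cutoff, namely the mean of that plate's compound wells plus 3 SD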;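 also: peak over basal fluorescence ratio during 140 s after agonist addition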
Target sequence (P11229 whole entry, looked up): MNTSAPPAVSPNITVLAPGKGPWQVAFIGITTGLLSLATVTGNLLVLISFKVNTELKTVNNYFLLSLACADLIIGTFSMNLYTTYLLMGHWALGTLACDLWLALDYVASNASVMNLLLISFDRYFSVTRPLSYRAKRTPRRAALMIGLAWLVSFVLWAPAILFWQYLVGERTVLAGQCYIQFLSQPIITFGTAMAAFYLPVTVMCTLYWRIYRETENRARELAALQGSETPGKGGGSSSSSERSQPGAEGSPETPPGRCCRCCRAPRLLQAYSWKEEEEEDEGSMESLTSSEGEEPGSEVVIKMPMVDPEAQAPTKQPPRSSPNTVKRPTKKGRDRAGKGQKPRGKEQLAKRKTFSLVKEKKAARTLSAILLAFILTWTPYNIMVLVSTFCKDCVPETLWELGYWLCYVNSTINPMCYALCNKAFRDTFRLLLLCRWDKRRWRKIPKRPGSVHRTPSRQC
M1 PAM: positive allosteric modulators of human M1 muscarinic receptor; activation, % at 3 µM; CHO-K1 hM1, Fluo-8 calcium fluorescence, ACh EC20; 0% = ACh EC20, 100% = maximal ACh; P11229; 0.088% of 360,000 active; in the data active = activation above about 19%, passing the limit was not always enough
M1 ag: activates human CHRM1 receptor | P11229 | CHO-K1 hM1, Fluo-8 calcium fluorescence, agonist mode; 0% DMSO, 100% acetylcholine EC100 | activation, % at 3 µM | 0.33% of 360,000 active;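 active = activation above the run's mean compound activation plus 3 SD, cut at about 16% in these data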;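 also: peak over basal fluorescence ratio within a 140 s kinetic read after compound addition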
CHO-K1 Ca ag: M1 agonist counterscreen hit in parental CHO-K1 cells | 0.48% of 360,000 active | AID 602248 | Fluo-8 calcium fluorescence; scaled to maximal ATP response, vehicle zero | activation, % at 3 µM; in the data active = activation above about 15%;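 also: untransfected CHO-K1 host cells lacking M1 receptor as counterscreen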
CHO-K1 Ca antag: M1 antagonist counterscreen hit in parental CHO-K1 cells; ATP-induced calcium, Fluo-8 fluorescence; inhibition, % at 3 µM; 0.6% of 360,000 active; AID 602250;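 active = inhibition above a per-plate cutoff, the plate's mean sample inhibition plus 3 SD, cut at about 24% in these data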
CHO-K1 Ca PAM: M1 PAM counterscreen hit in parental CHO-K1 cells; ATP EC20, Fluo-8 calcium fluorescence; 0% at ATP EC20, 100% at ATP max; activation, % at 3 µM; 0.02% of 360,000 active;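 active = activation above the run cutoff, the mean activation of all test compounds plus 3 SD, cut at about 40% in these data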;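 also: peak over basal fluorescence ratio in a 140 s read after ATP addition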
Each line names hits and unclear results; the compound was inactive in the other large screens. An excerpt weighted towards active compounds, which were near 2.3% of everything screened.

CN(C)/C=N/c1nc2nccc(-c3cccc(Cl)c3)n2n1	CHO-K1 Ca ag 21
O=C(C1CC(=O)N(C2CCCC2)C1)N1CCN(c2ccccc2)CC1 (stereo not drawn)	CHO-K1 Ca antag 60
O=C1c2ccccc2C(O)N1Cc1ccc2c(c1)OCO2 (stereo not drawn)	M1 antag 28
O=C(Nc1cccc(Cl)c1)c1ccccc1NC(=O)C1CCCCC1C(=O)O (stereo not drawn)	none
O=S(=O)(c1cccc(Cn2nnc(-c3ccccc3)n2)c1)N1CCOCC1	CHO-K1 Ca ag 16
CCOC(=O)N1CCN(C(=O)C2CCCCC2)CC1	none
CS(=O)(=O)Nc1ccccc1-c1ccc2nccn2c1	none
O=C(CN1CCN(c2ncc(C(F)(F)F)cc2Cl)CC1)N1CCN(c2ncc(C(F)(F)F)cc2Cl)CC1	none
CN1C(=O)c2ccc(C(=O)Nc3ccc4c(c3)OCO4)cc2C1=O	CHO-K1 Ca antag 36.7
O=C(Nc1ccc(F)c(Cl)c1)c1ccccc1NC(=O)C1CCCCC1C(=O)O (stereo not drawn)	CHO-K1 Ca antag 26
O=C(c1cc([N+](=O)[O-])ccc1N1CCOCC1)N1CCN(S(=O)(=O)c2ccc(F)cc2)CC1	M1 antag 28
CCN1CCN(c2ccc(N3CCN(S(=O)(=O)c4cc([N+](=O)[O-])ccc4C)CC3)nn2)CC1	M1 antag 40
O=C(CN1CCCC1)N1c2ccccc2C=Cc2ccccc21	M1 antag 90
Cc1ccc(NC(=O)c2cc(-c3cc(C)c(C)cc3O)n[nH]2)cc1C	M1 PAM 28.4
CCSc1nnc(NC(=O)CC)s1	M1 ag 16
CN1/C(=C\C(=O)c2cncc(Br)c2)C(C)(C)c2ccccc21	CHO-K1 Ca antag 24
COc1cccc(C(=O)COC(=O)CCC(=O)c2ccccc2)c1	none
Cc1c(C(=O)OCC[N+]2(C)CCCCC2)oc2ccccc12	M1 antag 54
CCN(CC(=O)Nc1ccccc1C(F)(F)F)C(=O)CN1C(=O)NC2(CCCCC2)C1=O	CHO-K1 Ca antag 27
O=C(OCC(=O)N(Cc1ccccc1)Cc1ccccc1)c1ccccc1NCCO	M1 antag 21
O=C(O)c1ccc2c(c1)SC1=NS(=O)(=O)CCN12	none
OCCNCc1c(OCc2ccc(Cl)cc2)ccc2ccccc12	CHO-K1 Ca ag 24
COc1ccc(CN2CCCCCC2)cc1	CHO-K1 Ca antag 25
CC(C)(C)c1ccc(-c2cn(-c3ccc(Br)cc3)c3[n+]2CCCS3)cc1	M1 antag 79
CCCCCOCC1CC(C/C(C)=N/NC(N)=O)(C(=O)OCC)C(=O)O1 (stereo not drawn)	none
O=C1NC(=O)C2(CCCC2c2ccccc2)N1 (stereo not drawn)	none
CCN1C(=O)[C@H]2[C@@H](c3ccc(Cl)cc3)N3C(=O)CN(CC4CC4)C(=O)[C@@]3(Cc3ccccc3)[C@H]2C1=O	none
O=C(NCc1ccccc1C(F)(F)F)c1cccc2c1C(=O)c1ccc(N3CCCCC3)cc1S2(=O)=O	none
O=C(O)c1sccc1Oc1ccc(NS(=O)(=O)c2ccccc2)cc1	none
CCOc1cc(S(=O)(=O)NCc2ccncc2)ccc1Cl	CHO-K1 Ca antag 55
COC(=O)c1cc2occc2n1Cc1nc(-c2ccccc2F)oc1C	M1 antag 53
CCCCC1CCC(C(=O)N(CCCC)c2c(N)n(CCCC)c(=O)[nH]c2=O)CC1 (stereo not drawn)	none
Cc1ccc(S(=O)(=O)N2C[C@H]3C(=O)C[C@@H](c4ccc(Cl)cc4)N(S(=O)(=O)c4ccc(C)cc4)[C@H]3C[C@H]2c2cccc3ccccc23)cc1	CHO-K1 Ca antag 29.8
CN1CCC(C2(O)c3ccccc3CSc3sccc32)CC1 (stereo not drawn)	none
CC1CCCN(CCCNC(=O)c2ccc3c(c2)N(Cc2ccc(F)cc2)C(=O)c2ccccc2S3=O)C1 (stereo not drawn)	M1 antag 42
CCN(CC)CCNCC(O)(c1ccc(Cl)cc1)c1ccc(Cl)cc1	M1 antag 51
Cn1nc(C(C)(C)C)cc1C(=O)N1CCCCC1c1cc(C(=O)Nc2ccccc2Cl)no1 (stereo not drawn)	CHO-K1 Ca antag 24
CC1CN(C(=S)Nc2ccccc2C(F)(F)F)CC(C)O1 (stereo not drawn)	none
O=[N+]([O-])c1c(N2CCN(CCO)CC2)nc2ccccn12	none
O=S(=O)(c1ccc(Cl)c(S(=O)(=O)N2CCCC2)c1)N1CCCC1	M1 antag 38
CC1(C)CC(=O)C2=C(C1)NC(SCC(=O)Nc1ccccc1)=C(C#N)C21CCCCC1	none
Cc1ccc(S(=O)(=O)c2cccc(S(=O)(=O)N3CCCC3)c2)cc1S(=O)(=O)N1CCCC1	M1 antag 55
Cc1cc(OCc2cc(C(=O)N3CCN(C)C(=O)[C@@H]3C)no2)cc(C)c1Cl	M1 antag 38
C=CCSc1nc2sc(C)c(C)c2c(=O)[nH]1	M1 antag 39.1
O=C(c1cn(-c2ccccc2)nc1-c1ccc(F)cc1)N1CCOCC1	none
COc1ccc(CN2C(=O)C(CC(=O)NCc3cccs3)CC(C(=O)N(C)C)=C2C)cc1 (stereo not drawn)	none
OC(CN1CCCC(C(F)(F)F)C1)c1ccccc1 (stereo not drawn)	M1 PAM 34
Cc1ccc(NN2C(=O)C=C(c3ccc(Cl)cc3)C2=O)cc1	CHO-K1 Ca antag 31
O=C1CSC(c2ccc([N+](=O)[O-])cc2)N1c1ccc(O)cc1 (stereo not drawn)	none
O=C(OCCNc1nc(-c2ccccc2)nc2ccccc12)c1cccnc1	none
COc1cc(C(=O)NCC(c2ccco2)N2CCCC2)ccc1OCc1ccc(Cl)cc1Cl (stereo not drawn)	M1 antag 49
COc1cccc(CNC(=O)CCCNS(=O)(=O)c2cccs2)c1	CHO-K1 Ca antag 41.5
CCc1nc2c(OCCn3cccc3)cccn2c1N(C)C(=O)c1ccccc1F	none
CCOC(=O)c1sc(NC(=O)CSc2ccccn2)c(C#N)c1C	none
Cn1nc(C(=O)Nc2ccc3c(c2)OCO3)c2ccccc2c1=O	M1 PAM 26.6
CC(=O)N1CCOc2ccc(S(=O)(=O)N3CCC(C(=O)NCc4ccc(Cl)cc4)CC3)cc21	none
